A selection: hits, their analogues and other compounds. The true share with any hit is near 3.7%.
FMDV antiviral = foot and mouth disease virus antiviral activity | Potency, µM (titrated, usually from 57.9 µM), most hits filed as inhibitors | 1.2% of 410,000 active | FMDV antiviral cell-based qHTS; calls by dose curve; tested in HEK293T cells; note: read-out not given here; nearly all actives have a fitted effect of over 45% in size
RE007 growth inh = less growth of the S. pombe RE007 Vpr strain | S. pombe RE007 Vpr strain, BacTiter-Glo ATP luminescence, 24 h | Potency, µM (titrated, usually from 92.2 µM), usual class: inhibitors | 0.21% of 360,000 active | AID 651644; active = well fitted falling curve with a large enough effect; inconclusive = small, poorly fitted or top-dose-only effect; inactive = no such curve, though single readings can be large or run the other way; note: nearly all actives have a fitted effect of over 50% in size
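Fission yeast strain RE007, carrying one chromosomally integrated HIV-1 vpr copy, was seeded at OD 0.01 in PMG+AL medium with 23 nL pinned compound. After 24 h at 30 °C and 99% humidity, viability was read by BacTiter-Glo luminescence.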
TbPYK inhibitor = T. brucei pyruvate kinase inhibition; Q57TT1; TbPYK enzyme, Kinase-Glo Plus ATP luminescence, 45 min; Potency, µM (titrated, usually from 76.8 µM), actives largely listed as inhibitors; 0.12% of 410,000 active; AID 624173; note: nearly all actives have a fitted effect of over 50% in size
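In this concentration-response screen, enzyme-free wells defined baseline while DMSO plates tracked drift. Each reaction combined TbPYK, substrate, compound and 130 uM ADP for 45 min at room temperature. Kinase-Glo Plus luminescence gave the signal.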
Sm TGR inh = inhibitors of Schistosoma mansoni thioredoxin glutathione reductase | Q962Y6 | purified TGR, DTNB reduction, TNB absorbance 405 nm | Potency, µM (series often up to 114 µM), actives largely listed as inhibitors | 3% of 360,000 active | AID 485364; note: nearly all actives have a fitted effect of over 60% in size
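First, TGR (20 nM dispensed) and NADPH were mixed with compound. Second, a 15 min room-temperature incubation followed. Third, further NADPH and then DTNB were added to start the reaction. Finally, TNB absorbance was monitored kinetically.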
Of the large screens only hits and unclear results are named; the others gave an inactive call. Unless noted, calls come from the whole dose curve; as a rule, active = well fitted curve in the direction sought with a large enough effect; inconclusive = small, poorly fitted or top-dose-only effect, or another doubt; inactive = no such curve, though single readings can be large; an effect the other way counts as inactive or inconclusive.

COc1ccccc1N1CCN(c2ncnc3c2c(-c2ccccc2)cn3-c2cccc(C)c2)CC1	none (no result: RE007 growth inh)
COCCCNC(=O)c1ccc(-c2nc(CS(=O)(=O)c3ccc(C)cc3)c(C)o2)cc1	Sm TGR inh 25µM (no result: RE007 growth inh)
COc1ccccc1C(C)NC(=O)CCC(=O)N1CCN(S(=O)(=O)c2ccc(Cl)cc2)CC1 (stereo not drawn)	FMDV antiviral 35µM (no result: Sm TGR inh)
NNC(=O)c1cc2c(N3CCC(Cc4ccccc4)CC3)ncnc2s1	FMDV antiviral 14µM
O=C1CCCc2c1cc(C(=O)Nc1ccc(Br)cn1)c(=O)n2-c1ccccc1	TbPYK inhibitor inconclusive, Sm TGR inh 17.8µM
C[C@@H]1CCN=C(N)S1	none (no result: RE007 growth inh, TbPYK inhibitor, Sm TGR inh)
COc1cc(/C=C/C(=O)OCC(=O)Nc2ccc([N+](=O)[O-])cc2)ccc1O	none
O=c1n(Cc2ccccc2Cl)c2ccccc2c2nc(-c3ccccc3)nn12	none (no result: RE007 growth inh)
Cc1c(C)[n+](=O)c2c(n1[O-])C(Br)CCC2Br (stereo not drawn)	Sm TGR inh 40µM
C#CCOc1ccc(C2C3=C(CCCC3=O)N(CC(=O)O)C3=C2C(=O)CCC3)cc1Br	Sm TGR inh 40µM
COc1ccc(C#Cc2c(-c3ccccc3)n(C)c3ccccc23)cc1	none (no result: Sm TGR inh)
CCC(=O)n1nc(-c2ccco2)nc1SCc1ccccc1	Sm TGR inh 8.9µM
COc1ccc([N+](=O)[O-])c(S(=O)(=O)c2ccc(Cl)cc2)n1	FMDV antiviral 12.6µM, RE007 growth inh 12.6µM, Sm TGR inh inconclusive
CCOC(=O)C1CCN(C(C)C(=O)c2c[nH]c3ccccc23)CC1 (stereo not drawn)	none
Cc1cccc(Nc2nc(N)nc(CCl)n2)c1	Sm TGR inh 14µM
Oc1ccc([C@@H]2CNCCc3c2cc(O)c(O)c3Cl)cc1	none (no result: RE007 growth inh, TbPYK inhibitor, Sm TGR inh)
O=C(CN1C(=O)CC(c2ccco2)Sc2ccccc21)NCC1CCCO1 (stereo not drawn)	Sm TGR inh 12.6µM
Cc1ccc(C)c(CSc2c(C(C)C)cnc3c2c(=O)n(C)c(=O)n3C)c1	TbPYK inhibitor inconclusive (no result: RE007 growth inh)
CC1=C(C(=O)Nc2cc(C(=O)N3CCN(c4ccc(Cl)cc4)CC3)ccc2C)SCCO1	FMDV antiviral 22µM (no result: Sm TGR inh)
Cc1ccc2c(c1)cc(CN(C)Cc1nc(C)cs1)c(=O)n2C	none (no result: RE007 growth inh, TbPYK inhibitor, Sm TGR inh)
COc1ccc(C2=NN(CC(=O)NCCc3ccc(OC)c(OC)c3)C(=O)CC2)cc1	none (no result: RE007 growth inh)
CCCCc1c(-c2ccccc2OC)ncn1CCc1cccc(OC)c1	FMDV antiviral 22µM (no result: Sm TGR inh)
Cc1ccc(/C=N/n2c(-c3cccnc3)n[nH]c2=S)o1	TbPYK inhibitor inconclusive, Sm TGR inh 28µM
CCS(=O)(=O)C1=NN2C(=N)/C(=C\c3ccc(OS(=O)(=O)c4ccccc4)cc3)C(=O)N=C2S1	Sm TGR inh 44.7µM
CC(NC1=CC(=O)c2cccnc2C1=O)C(O)c1ccccc1 (stereo not drawn)	FMDV antiviral 28µM (no result: Sm TGR inh)
COc1ccccc1N1CCN(C(=O)c2ccc3nc(-c4ccco4)c(-c4ccco4)nc3c2)CC1	FMDV antiviral inconclusive, TbPYK inhibitor inconclusive, Sm TGR inh 14µM
O=[N+]([O-])c1ccccc1Nc1c2ccccc2nc2ccccc12	none (no result: Sm TGR inh)
CCOC(=O)C1CCN(Cc2ccc(O)c(OC)c2)CC1	Sm TGR inh 56µM (no result: TbPYK inhibitor)
CCCCOc1cccc(C(=O)N(Cc2ccc(Br)o2)C2CCS(=O)(=O)C2)c1 (stereo not drawn)	none (no result: RE007 growth inh)
CC(C)(C)OC(=O)NCCCCCc1cn([C@@H](CO)C(=O)NCCCCCCCCCCC(=O)N2CCN(C(=O)OC(C)(C)C)CC2)nn1	FMDV antiviral 7.1µM
CCN(C(=O)Cn1nc(Cc2ccncc2)c2ccccc2c1=O)c1cccc(C(F)(F)F)c1	none (no result: RE007 growth inh)
CCOc1cc(C2C(C#N)=C(N)OC(C)=C2C(C)=O)cc(Br)c1O (stereo not drawn)	Sm TGR inh 50µM (no result: FMDV antiviral)
O=C(Cc1cccs1)N/N=C/C=C/c1ccco1	Sm TGR inh 4µM
COc1cc(NC(=O)Nc2cccc(C(C)=O)c2)cc(OC)c1OC	none
CCN1/C(=C\C(=S)Nc2ccccc2)Sc2ccccc21	none
CCON=C(CC)C1=C(O)CC(c2c(C)cc(C)cc2C)CC1=O (stereo not drawn)	none (no result: FMDV antiviral, RE007 growth inh, Sm TGR inh)
COC(=O)c1ccc2nc(NC(=O)C3CCCCC3)sc2c1	none
COC(=O)CCc1ccc(O)cc1	none
N#Cc1cccc(-c2nc3cnc(Oc4cccc(Cl)c4)nc3n(C3CC3)c2=O)c1	none (no result: RE007 growth inh, TbPYK inhibitor, Sm TGR inh)
O=C(Nc1cccc(S(=O)(=O)NC2=NCCC2)c1)c1ccc(=O)[nH]c1	Sm TGR inh 5.6µM
CCOc1ccc(NC(=O)N(Cc2c[nH]c3ccccc23)C2CCCCCC2)cc1	none (no result: RE007 growth inh)
CCSc1nc2n(n1)C(c1ccc(Cl)cc1Cl)C(C(=O)Nc1ccccc1C)=C(C)N2 (stereo not drawn)	none (no result: RE007 growth inh)
CC1=CC(c2ccc(Cl)cc2)n2nc(NC(=O)CCC(=O)O)nc2N1 (stereo not drawn)	Sm TGR inh 10µM
COc1ccc(CCNC(=O)c2ccc(CS(=O)(=O)Cc3cccc(C)c3)o2)cc1OC	FMDV antiviral 40µM
COc1cc(OC)c(OC)cc1CN1CCOc2ccc(CN3CCN(C(C)=O)CC3)cc2C1	none (no result: RE007 growth inh, TbPYK inhibitor, Sm TGR inh)
CC(=O)c1ccc(-c2nnc(CCC(=O)N(C)Cc3cccc4cnccc34)o2)s1	Sm TGR inh 40µM
CCCOc1ccc(NC(=O)c2c(-c3ccccc3)noc2C)cc1	none
CCCCNC(=O)c1ccc(-c2nc(CS(=O)(=O)c3ccc(C)cc3)c(C)o2)cc1	Sm TGR inh 40µM (no result: RE007 growth inh)
Cn1c(=O)c(C(=O)CSc2ccccc2)c(N)n(Cc2ccccc2)c1=O	none
CCOC(=O)C#CC(CCc1ccccc1)OS(N)(=O)=O (stereo not drawn)	FMDV antiviral inconclusive, Sm TGR inh 11µM
Cc1cccc(OCC(=O)Nc2cccc3cccnc23)c1C	none (no result: RE007 growth inh)
COc1ccc([C@H]2c3cc(OC)c(OC)cc3C[C@@H](C)[C@@H]2C)cc1OC	none (no result: RE007 growth inh, TbPYK inhibitor, Sm TGR inh)
CC(=O)Oc1ccc(OC(C)=O)c(SCCCCCN2CCOCC2)c1	FMDV antiviral inconclusive, Sm TGR inh 50µM
CCOC(=O)/C=C/C(=O)Nc1ccccc1-c1ccccc1NC(=O)/C=C/C(=O)OCC	FMDV antiviral inconclusive, Sm TGR inh 12.6µM
COc1cccc(NC(=O)CSc2ccc(-c3sc(C)nc3C)nn2)c1	FMDV antiviral 31.6µM
Cc1ccc(-c2n[nH]c(=S)n2/N=C/c2ccc(C)o2)cc1	TbPYK inhibitor 2.5µM
COc1ccc(-c2cc(CNC(=O)CCl)on2)cc1	FMDV antiviral inconclusive, Sm TGR inh 35.5µM
O=S(=O)(c1cnc(Cl)c(Br)c1)N1CCc2ccccc21	Sm TGR inh 18µM
O=C1C2=C(CCCC2)C(=O)N1c1cccc(OCCBr)c1	RE007 growth inh inconclusive, Sm TGR inh 45µM
COc1ccc(N/C(=C(/C(Cl)=C(Cl)Cl)[N+](=O)[O-])n2nnc3ccccc32)cc1OC	Sm TGR inh 22µM (no result: FMDV antiviral, RE007 growth inh, TbPYK inhibitor)
Cc1ccc(S(=O)(=O)Nc2ccc(O)c(Sc3ncn[nH]3)c2)cc1	none (no result: Sm TGR inh)
CCOC(=O)/C=C/C(=O)OCC(=O)Nc1cccc(Cl)c1Cl	Sm TGR inh inconclusive
N#Cc1cc(Oc2cccc3cccnc23)c(-n2nnc3ccccc32)cc1C#N	FMDV antiviral 15.8µM, Sm TGR inh inconclusive
COc1ccc(C(=O)n2nnc3ccccc32)cc1Br	Sm TGR inh inconclusive (no result: FMDV antiviral)
CO[C@H]1[C@H](NC(=O)c2ccsc2)c2ccccc2C12CCN(Cc1cnn(C)c1C)CC2	none (no result: RE007 growth inh, TbPYK inhibitor, Sm TGR inh)
COc1cc(OC)cc(C(=O)OCC(=O)Nc2cccc(S(=O)(=O)NC3=NCCCCC3)c2)c1	FMDV antiviral 22µM (no result: Sm TGR inh)

High-throughput results from PubChem BioAssay.
